Test results as given in PubChem BioAssay (NCI).
The panel holds about 79,000 compounds, 15% with a hit somewhere; the sample as a whole holds those more often. Unmarked numbers belong to inactive results. Activity calls are given as the source filed them. No stated cut-off is given here; in the data, active means growth inhibition above about 70%; inactive means the rest.

Tests used:
[1] = NCI Yeast Anticancer Drug Screen. Data for the rad52 strain (AID 147);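 further: 0% = growth of vehicle-treated control cultures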; settings: S. cerevisiae rad52 mutant growth inhibition, hits give high values
In short: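 Compounds are applied to a genetically defined yeast strain lacking normal DNA damage repair, and inhibition of growth is expressed relative to cultures given vehicle only.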

[2] = NCI Yeast Anticancer Drug Screen. Data for the wt1 strain (AID 149);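 further: 0% = growth of vehicle-treated wt1 cultures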; settings: S. cerevisiae wt1 strain (SPY 50644) growth inhibition, hits give high values
In short: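 Vehicle-normalised growth inhibition; strain wt1; compound exposure.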

[3] = NCI Yeast Anticancer Drug Screen. Data for the rad50EPP+ strain (AID 151);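 further: 0% = growth of vehicle-treated control cultures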; settings: S. cerevisiae rad50 mutant strain, hits give high values
In short: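 Compounds were applied to the rad50EPP+ yeast strain, which bears a defined DNA repair alteration, and growth inhibition was determined relative to vehicle-treated cultures.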

[4] = NCI Yeast Anticancer Drug Screen. Data for the mgt1 strain (AID 153); settings: S. cerevisiae mgt1 mutant growth inhibition, hits give high values
In short: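 Strain: mgt1 yeast, one of a set carrying defined DNA damage repair or cell cycle control alterations. Compound-treated growth compared with vehicle.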

[5] = NCI Yeast Anticancer Drug Screen. Data for the rad50 strain (AID 155);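 further: 0% = growth of vehicle-only cultures of the same strain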; settings: S. cerevisiae rad50 strain growth inhibition, hits give high values
In short: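 A DNA repair-deficient yeast mutant serves as the test organism; compound-induced growth inhibition is calculated against vehicle-treated cells.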

[6] = NCI Yeast Anticancer Drug Screen. Data for the mec2-1 strain (AID 157); settings: S. cerevisiae mec2-1 strain, hits give high values
In short: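 Strain: mec2-1 (DNA repair/cell cycle alteration). Compound exposure, then growth measured; inhibition expressed relative to vehicle.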

[7] = NCI Yeast Anticancer Drug Screen. Data for the rad14 strain (AID 159);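 further: 0% = growth of vehicle-treated control cultures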; settings: S. cerevisiae rad14 strain growth inhibition, hits give high values
In short: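 Vehicle-treated cultures served as the baseline for growth inhibition of a DNA repair-mutant yeast strain exposed to each compound.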

[8] = NCI Yeast Anticancer Drug Screen. Data for the sgs1 mgt1 strain (AID 161);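 further: 0% = growth of cultures given vehicle only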; settings: S. cerevisiae sgs1 mgt1 strain, hits give high values
In short: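 Genetically altered yeast, compound exposure, growth inhibition relative to vehicle.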

[9] = NCI Yeast Anticancer Drug Screen. Data for the CLN2oe strain (AID 163);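 further: 0% = growth of vehicle-only control cultures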; settings: S. cerevisiae CLN2oe strain, hits give high values
In short: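 Growth of a genetically modified yeast strain is measured after compound exposure and compared with cultures given vehicle alone.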

[10] = NCI Yeast Anticancer Drug Screen. Data for the cln2 rad14 strain (AID 165);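 further: 0% = growth equal to vehicle treated cultures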; settings: S. cerevisiae cln2 rad14 strain, hits give high values
In short: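 Compounds are applied to the cln2 rad14 yeast strain, and growth is then compared with that of vehicle-treated cultures to give inhibition.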

[11] = NCI Yeast Anticancer Drug Screen. Data for the bub3 strain (AID 167); settings: S. cerevisiae bub3 mutant strain, hits give high values
In short: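 Inhibition values come from growth of compound-treated mutant yeast normalised to vehicle-treated controls.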

[12] = NCI Yeast Anticancer Drug Screen. Data for the wt2 strain (AID 169);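 further: 0% = growth of vehicle-treated yeast cultures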; settings: S. cerevisiae wt2 strain growth inhibition, hits give high values
In short: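 This strain belongs to a panel of yeast strains with defined genetic alterations in DNA damage repair or cell cycle control. Compounds are applied, and growth inhibition is measured against vehicle-treated cultures.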

[13] = NCI Yeast Anticancer Drug Screen. Data for the sgs1 strain (AID 173);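 further: 0% = growth of vehicle-only control cultures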; settings: S. cerevisiae sgs1 mutant, hits give high values
In short: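 Growth of a yeast strain bearing a defined genetic alteration is measured after compound treatment. Inhibition is expressed relative to vehicle-only controls.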

[14] = NCI Yeast Anticancer Drug Screen. Data for the mlh1 rad18 strain (AID 175); settings: S. cerevisiae mlh1 rad18 strain growth inhibition, hits give high values
In short: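 Read-out is yeast growth inhibition, calculated against vehicle-only controls. The compound was applied to a strain engineered with DNA damage repair alterations.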

[15] = NCI Yeast Anticancer Drug Screen. Data for the mlh1 strain (AID 171);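 further: 0% = growth of vehicle-treated control cultures of the same strain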; settings: S. cerevisiae mlh1 strain growth inhibition, hits give high values
In short: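 Growth of the mutant yeast strain after compound exposure, expressed as inhibition relative to vehicle-only controls.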

[16] = NCI Yeast Anticancer Drug Screen. Data for the rad18 strain (AID 177); settings: S. cerevisiae rad18 mutant growth inhibition, hits give high values
In short: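 Growth of the mutant yeast strain after compound exposure, normalised to vehicle-only cultures.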

[17] = at 5.0 µM (retest, dose inferred, filed as 0.5)
[18] = at 50.0 µM (retest, dose inferred, filed as 5.0)

SMILES: CCOc1ccc(N)c(S)c1
- growth inhibition ([1]; at 1.2 µM): 1%
- growth inhibition ([1]; at 3.7 µM): 3%
- growth inhibition ([1]; at 11.0 µM): 10%
- growth inhibition ([1]; at 33.0 µM): 79% (active)
- growth inhibition ([1]; at 100.0 µM): 97% (active)
- growth inhibition ([2]; at 1.2 µM): 0%
- growth inhibition ([2]; at 3.7 µM): 4%
- growth inhibition ([2]; at 11.0 µM): 7%
- growth inhibition ([2]; at 33.0 µM): 38%
- growth inhibition ([2]; at 100.0 µM): 97% (active)
- growth inhibition ([3]; at 1.2 µM): 0%
- growth inhibition ([3]; at 3.7 µM): -4%
- growth inhibition ([3]; at 11.0 µM): 10%
- growth inhibition ([3]; at 33.0 µM): 97% (active)
- growth inhibition ([3]; at 100.0 µM): 96% (active)
- growth inhibition ([4]; at 1.2 µM): 0%
- growth inhibition ([4]; at 3.7 µM): -1%
- growth inhibition ([4]; at 11.0 µM): 6%
- growth inhibition ([4]; at 33.0 µM): 71% (active)
- growth inhibition ([4]; at 100.0 µM): 98% (active)
- growth inhibition ([5]; at 1.2 µM): 1%
- growth inhibition ([5]; at 3.7 µM): -45%
- growth inhibition [5, 17]: 0%
- growth inhibition ([5]; at 11.0 µM): 34%
- growth inhibition ([5]; at 33.0 µM): 88% (active)
- growth inhibition [5, 18]: 98% (active)
- growth inhibition ([5]; at 50.0 µM): 93.6% (active)
- growth inhibition ([5]; at 100.0 µM): 97% (active)
- growth inhibition ([6]; at 1.2 µM): 0%
- growth inhibition ([6]; at 3.7 µM): 4%
- growth inhibition [6, 17]: -1%
- growth inhibition ([6]; at 11.0 µM): 17%
- growth inhibition ([6]; at 33.0 µM): 68%
- growth inhibition [6, 18]: 96% (active)
- growth inhibition ([6]; at 50.0 µM): 91.3% (active)
- growth inhibition ([6]; at 100.0 µM): 98% (active)
- growth inhibition ([7]; at 1.2 µM): -2%
- growth inhibition ([7]; at 3.7 µM): -7%
- growth inhibition ([7]; at 11.0 µM): 1%
- growth inhibition ([7]; at 33.0 µM): 54%
- growth inhibition ([7]; at 100.0 µM): 98% (active)
- growth inhibition [8, 17]: 9%
- growth inhibition [8, 18]: 97% (active)
- growth inhibition ([8]; at 50.0 µM): 98.2% (active)
- growth inhibition ([9]; at 1.2 µM): 0%
- growth inhibition ([9]; at 3.7 µM): -6%
- growth inhibition ([9]; at 11.0 µM): -4%
- growth inhibition ([9]; at 33.0 µM): 4%
- growth inhibition ([9]; at 100.0 µM): 91% (active)
- growth inhibition [10, 17]: 9%
- growth inhibition [10, 18]: 98% (active)
- growth inhibition ([10]; at 50.0 µM): 97% (active)
- growth inhibition ([11]; at 1.2 µM): 0%
- growth inhibition ([11]; at 3.7 µM): 4%
- growth inhibition [11, 17]: 1%
- growth inhibition ([11]; at 11.0 µM): 23%
- growth inhibition ([11]; at 33.0 µM): 97% (active)
- growth inhibition [11, 18]: 27%
- growth inhibition ([11]; at 50.0 µM): 98% (active)
- growth inhibition ([11]; at 100.0 µM): 96% (active)
- growth inhibition ([12]; at 1.2 µM): -1%
- growth inhibition ([12]; at 3.7 µM): 8%
- growth inhibition ([12]; at 11.0 µM): 3%
- growth inhibition ([12]; at 33.0 µM): 86% (active)
- growth inhibition ([12]; at 100.0 µM): 97% (active)
- growth inhibition ([13]; at 1.2 µM): -3%
- growth inhibition ([13]; at 3.7 µM): 0%
- growth inhibition ([13]; at 11.0 µM): 18%
- growth inhibition ([13]; at 33.0 µM): 97% (active)
- growth inhibition ([13]; at 100.0 µM): 96% (active)
- growth inhibition [14, 17]: 2%
- growth inhibition [14, 18]: 98% (active)
- growth inhibition ([14]; at 50.0 µM): 92% (active)

SMILES: COc1ccc(C2CC(C)(N3CCCC3)Oc3cc4c(cc32)OCO4)cc1 (stereo unspecified)
- growth inhibition ([1]; at 1.2 µM): 4%
- growth inhibition ([1]; at 3.7 µM): 5%
- growth inhibition ([1]; at 11.0 µM): 4%
- growth inhibition ([1]; at 33.0 µM): 32%
- growth inhibition ([1]; at 100.0 µM): 94% (active)
- growth inhibition ([2]; at 1.2 µM): -3%
- growth inhibition ([2]; at 3.7 µM): -3%
- growth inhibition ([2]; at 11.0 µM): -5%
- growth inhibition ([2]; at 33.0 µM): -9%
- growth inhibition ([2]; at 100.0 µM): 11%
- growth inhibition ([3]; at 1.2 µM): 4%
- growth inhibition ([3]; at 3.7 µM): 4%
- growth inhibition ([3]; at 11.0 µM): 3%
- growth inhibition ([3]; at 33.0 µM): 9%
- growth inhibition ([3]; at 100.0 µM): -3%
- growth inhibition ([4]; at 1.2 µM): -1%
- growth inhibition ([4]; at 3.7 µM): -1%
- growth inhibition ([4]; at 11.0 µM): -3%
- growth inhibition ([4]; at 33.0 µM): -5%
- growth inhibition ([4]; at 100.0 µM): 85% (active)
- growth inhibition ([5]; at 1.2 µM): 5%
- growth inhibition ([5]; at 3.7 µM): 1%
- growth inhibition [5, 17]: -7%
- growth inhibition ([5]; at 11.0 µM): 0%
- growth inhibition ([5]; at 33.0 µM): 37%
- growth inhibition [5, 18]: 25%
- growth inhibition ([5]; at 50.0 µM): 64.5%
- growth inhibition ([5]; at 100.0 µM): 92% (active)
- growth inhibition ([6]; at 1.2 µM): -1%
- growth inhibition ([6]; at 3.7 µM): -1%
- growth inhibition [6, 17]: 11%
- growth inhibition ([6]; at 11.0 µM): -4%
- growth inhibition ([6]; at 33.0 µM): 1%
- growth inhibition [6, 18]: 9%
- growth inhibition ([6]; at 50.0 µM): 9.8%
- growth inhibition ([6]; at 100.0 µM): 36%
- growth inhibition ([7]; at 1.2 µM): 0%
- growth inhibition ([7]; at 3.7 µM): 0%
- growth inhibition ([7]; at 11.0 µM): -1%
- growth inhibition ([7]; at 33.0 µM): 9%
- growth inhibition ([7]; at 100.0 µM): 67%
- growth inhibition [8, 17]: -6%
- growth inhibition [8, 18]: 47%
- growth inhibition ([8]; at 50.0 µM): 61.5%
- growth inhibition ([9]; at 1.2 µM): 2%
- growth inhibition ([9]; at 3.7 µM): -1%
- growth inhibition ([9]; at 11.0 µM): -6%
- growth inhibition ([9]; at 33.0 µM): 6%
- growth inhibition ([9]; at 100.0 µM): 68%
- growth inhibition [10, 17]: 8%
- growth inhibition [10, 18]: 34%
- growth inhibition ([10]; at 50.0 µM): 19.4%
- growth inhibition ([11]; at 1.2 µM): 1%
- growth inhibition ([11]; at 3.7 µM): 5%
- growth inhibition [11, 17]: 22%
- growth inhibition ([11]; at 11.0 µM): -21%
- growth inhibition ([11]; at 33.0 µM): 22%
- growth inhibition [11, 18]: 74% (active)
- growth inhibition ([11]; at 50.0 µM): 41.4%
- growth inhibition ([11]; at 100.0 µM): 87% (active)
- growth inhibition ([12]; at 1.2 µM): -7%
- growth inhibition ([12]; at 3.7 µM): -1%
- growth inhibition ([12]; at 11.0 µM): -13%
- growth inhibition ([12]; at 33.0 µM): 6%
- growth inhibition ([12]; at 100.0 µM): 92% (active)
- growth inhibition ([15]; at 1.2 µM): 3%
- growth inhibition ([15]; at 3.7 µM): -1%
- growth inhibition ([15]; at 11.0 µM): -4%
- growth inhibition ([15]; at 33.0 µM): 13%
- growth inhibition ([15]; at 100.0 µM): 83% (active)
- growth inhibition [14, 17]: 2%
- growth inhibition [14, 18]: 75% (active)
- growth inhibition ([14]; at 50.0 µM): 76.7% (active)
- growth inhibition ([16]; at 1.2 µM): 5%
- growth inhibition ([16]; at 3.7 µM): 7%
- growth inhibition ([16]; at 11.0 µM): 12%
- growth inhibition ([16]; at 33.0 µM): 35%
- growth inhibition ([16]; at 100.0 µM): 77% (active)
